Laboratory results reported in PubChem BioAssay (Tox21).
A number with no mark means an inactive call. Inconclusive results are not listed. A call without a number means that no potency is given here. Activity calls are given as the source filed them. Unless noted, calls follow the shape of the dose curve; as a rule, active = well fitted curve in the direction sought with a large enough effect in the repeat runs; inconclusive = weak or mixed curves; inactive = no such curve, though single readings can be large; an effect the other way counts as inactive or inconclusive.

Legend:
[1] = qHTS assay for small molecules that induce genotoxicity in human embryonic kidney cells expressing luciferase-tagged ATAD5 (AID 651632); also: nearly all actives have a fitted effect of over 15% in size; also: potency is read from the fitted curve at half-maximal effect
Summary of the method: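 HEK293T cells carrying a luciferase reporter tagged to ATAD5 were exposed to compound or DMSO vehicle for 16 hr at 37C, 5% CO2. Amplite was added, and after 30 min at room temperature luciferase activity was read as a marker of ATAD5 induction.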

[2] = qHTS assay for small molecule agonists of the p53 signaling pathway - cell viability (AID 651633; calls by dose curve;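 also: p53RE-bla HCT reporter cells with a stable beta-lactamase p53 reporter; series mostly up to about 83 µM; nearly all actives have a fitted effect of over 30% in size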)
Summary of the method: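 Viability counter-read: CellTiter-Glo luminescence (30 min, room temperature) in the same p53RE-bla plates. These plates had been exposed to compounds for 16 h at 37 C.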

[3] = qHTS assay for small molecules that induce genotoxicity in human embryonic kidney cells expressing luciferase-tagged ATAD5 - cell viability (AID 651634; calls by dose curve; also: nearly all actives have a fitted effect of over 25% in size)
Summary of the method: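 HEK293T cells expressing luciferase-tagged ATAD5 were exposed to compound or DMSO for 15.5 hr at 37C, 5% CO2. Viability was then read as live-cell protease activity by CellTiter-Fluor fluorescence after 30 min at 37C.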

[4] = qHTS assay for small molecule disruptors of the mitochondrial membrane potential - cell viability (AID 720634; calls by dose curve;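 also: human HepG2 liver cancer cells; series mostly up to about 83 µM; nearly all actives have a fitted effect of over 20% in size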)
Summary of the method: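 HepG2 cells seeded overnight at 37 C, then exposed to compound or DMSO for 1 hr at 37 C, 5% CO2. m-MPI dye added, then CellTiter-Glo for 30 min at room temperature; viability read as ATP luminescence.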

[5] = qHTS assay to test for compound auto fluorescence at 590 nm (red) in HepG2 cells (AID 720674)
Summary of the method: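 Red autofluorescence (Ex/Em 540/590 nm, Rose Bengal sodium equivalents) was measured in HepG2 cells, 2,000 per well in MEM plus 10% FBS, plated overnight at 37 C. Readings were taken 1 hr after adding 23 nL compound or DMSO, at 37 C and 5% CO2.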

[6] = qHTS assay to test for compound auto fluorescence at 460 nm (blue) in HEK293 cells (AID 720678)
Summary of the method: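 HEK293 cells (2,000 per well, medium with 10% dialyzed FBS) attached for 4-5 hr at 37C, then received compound and stood overnight at 37C, 5% CO2. Blue fluorescence was read at Ex/Em 405/460 nm and expressed relative to triamterene.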

[7] = qHTS assay to test for compound auto fluorescence at 535 nm (green) in HepG2 cells (AID 720675)
[8] = qHTS assay to test for compound auto fluorescence at 590 nm (red) in HEK293 cells (AID 720679)
Summary of the method: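 HEK293 cells (2,000/well, medium with 10% dialyzed FBS) attached for 4-5 hr at 37C, received 23 nL compound and were incubated overnight at 37C, 5% CO2. Red fluorescence was then read at 540/590nm Ex/Em, referenced to Rose Bengal sodium.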

[9] = qHTS assay for small molecule disruptors of the mitochondrial membrane potential (AID 720635); also: potency is read from the fitted curve at half-maximal effect
Summary of the method: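 Mitochondrial membrane potential tracked with Mito-MPS dye, red aggregates (ex 540/em 590 nm) against green monomers (ex 490/em 535 nm). Compound treatment 1 hr at 37C, dye 30 min in HepG2.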

Compound | Potency [1] | outcome [2] | Potency [3] | outcome [4] | outcome [5] | outcome [6] | outcome [7] | outcome [8] | Potency [9] | fluorescence, relative to Rose Bengal [5] | fluorescence, % of fluorescein control [7] | fluorescence, % of triamterene [6]
CCC(C)NC(N)=O (configuration not stated) | inactive | inactive | inactive | inactive | inactive | inactive | – | – | – | – | – | –
CC(S)C(=O)NCC(=O)O (configuration not stated) | inactive | inactive | inactive | – | inactive | inactive | inactive | inactive | – | – | – | –
O=Cc1ccc(Cl)c(Cl)c1 | inactive | inactive | inactive | – | inactive | inactive | inactive | inactive | – | – | – | –
O=C(/N=N/C(=O)OCc1ccccc1)OCc1ccccc1 | inactive | inactive | inactive | – | inactive | inactive | inactive | inactive | – | – | – | –
COc1cc2c(cc1OC)[C@@H]1CC(=O)[C@@H](CC(C)C)CN1CC2 | inactive | – | inactive | inactive | inactive | inactive | inactive | inactive | – | – | – | –
CCCCNC1CC(C)(C)NC(C)(C)C1 | inactive | inactive | inactive | – | inactive | inactive | inactive | – | – | – | – | –
CC(C)c1ccc2cc(C(C)C)ccc2c1 | inactive | – | inactive | inactive | inactive | inactive | inactive | inactive | – | – | – | –
c1ccc2c(c1)ccc1c3ccccc3ccc21 | 0.881 µM (active) | – | inactive | inactive | inactive | inactive | inactive | inactive | inactive | – | – | –
O=S(=O)(O)c1ccc2cc(O)c(S(=O)(=O)O)cc2c1 | inactive | inactive | inactive | inactive | inactive | – | inactive | inactive | – | – | – | –
O=C(O)Cc1ccc(Cl)cc1Cl | inactive | inactive | inactive | inactive | inactive | inactive | – | inactive | – | – | – | –
CC(CC=O)CCCC(C)(C)O (configuration not stated) | inactive | inactive | inactive | – | inactive | inactive | – | – | inactive | – | – | –
CC(C)C(=O)OCCc1ccccc1 | inactive | inactive | inactive | – | inactive | inactive | inactive | inactive | – | – | – | –
N#Cc1ccc(C(=O)O)cc1 | inactive | – | inactive | – | inactive | inactive | inactive | inactive | inactive | – | – | –
BrCc1cccc(Oc2ccccc2)c1 | – | – | inactive | inactive | inactive | inactive | inactive | – | – | – | – | –
C=C(C)C(=O)OCCOP(=O)(O)OCCOC(=O)C(=C)C | – | inactive | inactive | inactive | inactive | inactive | inactive | inactive | inactive | – | – | –
N[C@@H](COP(=O)(O)O)C(=O)O | – | inactive | inactive | inactive | inactive | inactive | inactive | – | inactive | – | – | –
OC[C@H](Cc1cccc(O)c1)[C@H](CO)Cc1cccc(O)c1 | inactive | – | inactive | inactive | inactive | inactive | inactive | inactive | – | – | – | –
NS(=O)(=O)c1ccc(NC(=O)CCC(=O)O)cc1 | – | – | inactive | inactive | inactive | inactive | – | inactive | inactive | – | – | –
C=C(C)C(=O)OCc1ccccc1 | – | inactive | inactive | inactive | inactive | inactive | inactive | inactive | inactive | – | – | –
CCc1ccc(C=O)cc1 | – | inactive | inactive | inactive | inactive | inactive | inactive | – | inactive | – | – | –
O=C(NCC(O)CO)c1c(I)c(C(=O)NCC(O)CO)c(I)c(N(CCO)C(=O)CO)c1I (configuration not stated) | – | inactive | inactive | inactive | – | – | – | – | inactive | -0.211% [at 18.6 µM] | -0.0278% [at 18.6 µM] | 0.0229% [at 18.6 µM]
CN(C)c1ccc(C=O)cc1 | – | inactive | inactive | inactive | inactive | inactive | inactive | inactive | – | – | – | –
CCC(CC)CO | – | inactive | inactive | inactive | inactive | inactive | inactive | – | inactive | – | – | –
Cc1ccc(S(=O)(=O)O)c(C)c1 | – | inactive | inactive | inactive | inactive | inactive | – | inactive | – | – | – | –

Compound | Potency [1] | outcome [2] | Potency [3] | outcome [4] | outcome [5] | outcome [6] | outcome [7] | outcome [8] | Potency [9] | fluorescence, relative to Rose Bengal [5] | fluorescence, % of fluorescein control [7] | fluorescence, % of triamterene [6]
CC(C)CCCCOC(=O)c1ccccc1C(=O)OCCCCC(C)C | inactive | – | inactive | – | inactive | inactive | inactive | inactive | inactive | – | – | –
CC(=O)Nc1ccc(S(=O)(=O)Cl)cc1 | – | inactive | inactive | inactive | inactive | inactive | inactive | inactive | – | – | – | –
O=C(O)c1ccc(Cl)cc1Cl | – | inactive | inactive | inactive | inactive | inactive | inactive | inactive | inactive | – | – | –
CCCCC(CC)COCCO (configuration not stated) | inactive | – | inactive | – | inactive | inactive | inactive | inactive | inactive | – | – | –
Brc1ccc(-c2ccccc2)cc1 | inactive | – | inactive | – | inactive | inactive | inactive | inactive | – | – | – | –
COP(=O)(OC)OC(c1ccc(Cl)cc1)P(=O)(OC)OC (configuration not stated) | – | – | inactive | inactive | inactive | inactive | inactive | inactive | inactive | – | – | –
O=C(Nc1ccc(Cl)c(Cl)c1)C1CC1 | – | inactive | inactive | – | inactive | inactive | inactive | inactive | 11.9 µM (active) | – | – | –
CC(C)N(c1ccccc1)C(C)C | inactive | – | inactive | inactive | inactive | inactive | – | inactive | – | – | – | –
On1nnc2ccccc21 | – | inactive | – | inactive | inactive | inactive | inactive | inactive | inactive | – | – | –
CCN(CC)CC(=O)Nc1c(C)cccc1C | – | inactive | inactive | inactive | inactive | inactive | inactive | – | inactive | – | – | –
O=P(O)(O)OP(=O)(O)O | – | inactive | inactive | inactive | inactive | inactive | – | inactive | inactive | – | – | –
CCOc1cc(NC(C)=O)ccc1C(=O)OC | – | inactive | inactive | – | inactive | inactive | inactive | inactive | inactive | – | – | –
N[C@@H](CCC(=O)N[C@@H](CS)C(=O)NCC(=O)O)C(=O)O | – | inactive | inactive | inactive | inactive | inactive | inactive | inactive | inactive | – | – | –
COc1ccc(OC)c(Cl)c1 | – | – | inactive | inactive | inactive | inactive | inactive | inactive | – | – | – | –
C[C@H](CCC(=O)O)[C@H]1CC[C@H]2[C@@H]3C(=O)C[C@@H]4CC(=O)CC[C@]4(C)[C@H]3CC(=O)[C@]12C | – | inactive | inactive | inactive | inactive | inactive | inactive | – | – | – | – | –
COc1cc(N)ccc1C | inactive | – | – | inactive | inactive | inactive | inactive | inactive | inactive | – | – | –
O=C1c2cccc3c2[C@H](CCC3)CN1[C@@H]1CN2CCC1CC2 | – | inactive | – | inactive | inactive | inactive | inactive | inactive | inactive | – | – | –
NCCN1CCOCC1 | – | inactive | inactive | inactive | inactive | inactive | inactive | inactive | inactive | – | – | –
Nc1ncnc(Nc2ccccc2)n1 | – | inactive | inactive | inactive | inactive | inactive | inactive | inactive | inactive | – | – | –
CN(C)CCOCCO | inactive | – | inactive | – | inactive | inactive | – | inactive | inactive | – | – | –
CC(=O)c1ccc2c(c1)Cc1ccccc1-2 | – | – | inactive | inactive | inactive | inactive | inactive | inactive | – | – | – | –
CC(=O)N[C@@H](CCC(=O)O)C(=O)O | – | – | inactive | inactive | inactive | inactive | – | inactive | inactive | – | – | –
COC(=O)CCc1ccc(OCC(O)CNC(C)C)cc1 (configuration not stated) | – | inactive | inactive | inactive | inactive | inactive | – | inactive | inactive | – | – | –
